Results taken from PubChem BioAssay AID624330 (Southern Research Specialized Biocontainment Screening …, 2012).
Where “and” joins values, the source holds several entries; their conditions need not be identical. Identical values can stand only once. Screen size: about 340,000 compounds; about 2,100 (0.62%) were called active.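 Rule for the calls: active = first-screen hits whose inhibition reached a set limit at any dose in the follow-up dose series; inconclusive = inhibition above the set first-screen limit but never retested; inactive = the rest.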 A selection follows. Results with a measured potency or affinity are listed apart.

Molecular target: Rac GTPase-activating protein 1 (Homo sapiens) (UniProt Q9H0H5)
Assay: MgcRacGAP GTPase-activating activity inhibitors, confirmation, biochemical, ADP Hunter fluorescence, primary and confirmatory (AID 624330);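 note: fluorescence reports GDP produced by GAP-driven GTP hydrolysis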
Settings: MgcRacGAP-stimulated Rac1 GTP hydrolysis, at 30 µM, stronger effect = higher value, GST-tagged Rac1 F28L mutant substrate

Chain of Rac GTPase-activating protein 1 (Homo sapiens) (Q9H0H5 whole entry, looked up): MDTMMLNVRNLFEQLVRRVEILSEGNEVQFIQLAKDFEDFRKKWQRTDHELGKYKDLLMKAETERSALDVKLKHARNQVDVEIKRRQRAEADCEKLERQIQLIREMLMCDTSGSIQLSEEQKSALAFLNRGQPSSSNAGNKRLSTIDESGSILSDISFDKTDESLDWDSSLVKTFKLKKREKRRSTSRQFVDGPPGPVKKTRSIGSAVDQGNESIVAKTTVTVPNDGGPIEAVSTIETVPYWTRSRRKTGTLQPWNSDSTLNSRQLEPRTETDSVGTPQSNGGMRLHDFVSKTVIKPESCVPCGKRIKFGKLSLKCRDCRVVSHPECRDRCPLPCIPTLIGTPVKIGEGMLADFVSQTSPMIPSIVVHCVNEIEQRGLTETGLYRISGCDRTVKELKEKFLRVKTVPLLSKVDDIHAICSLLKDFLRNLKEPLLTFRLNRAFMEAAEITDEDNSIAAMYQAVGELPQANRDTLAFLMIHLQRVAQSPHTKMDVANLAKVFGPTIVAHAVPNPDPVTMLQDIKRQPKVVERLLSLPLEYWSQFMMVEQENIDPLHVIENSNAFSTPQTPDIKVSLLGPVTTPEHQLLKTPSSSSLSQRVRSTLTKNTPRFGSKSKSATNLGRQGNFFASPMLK

inhibition, inactive:
COc1ccc(N(C(=O)COc2ccc(C)cc2)S(=O)(=O)c2ccc(C)cc2)cc1 3.97%
COc1ccc(/C=C2\Oc3cc(OCC(N)=O)ccc3C2=O)cc1OC 10.9%
O=C1/C(=C/c2ccc(Br)cc2)Oc2cc(O)ccc21 7.31%
O=C1/C(=C/c2cccc(F)c2)Oc2cc(O)ccc21 6.11%
CC(C)(C)c1ccc(/C=C2\Oc3cc(O)ccc3C2=O)cc1 5.28%
O=C(COC(=O)CNC(=O)c1ccc(Br)cc1)NCCC1=CCCCC1 11.9%
Cc1cccc2cc(CN(CC(C)C)S(=O)(=O)c3ccccc3)c(=O)[nH]c12 8.17%
O=c1c2ccccc2c(C=Nc2ccc(Cl)cn2)c(O)n1-c1cc(Cl)ccc1N1CCOCC1 12.5%
Brc1cc2[nH]cnc2c2ccccc12 8.14%
Oc1ccc2c(c1)c1ccccc1c1ncccc21 17.4%
CCN(CC(=O)Nc1c(F)cccc1F)C(=O)c1cccc(S(=O)(=O)N(C)c2ccccc2)c1 2.67%
COC(=O)C=CSC(=S)C1CCCC1=N (configuration not stated) 6.77%
COc1ccccc1-c1cn(-c2ccccc2)c(=S)[nH]1 10.3%
N#CCCn1c(SCC(=O)c2c[nH]c3ccccc23)nc2ccccc21 15.1%
Cc1nn(-c2cc(C(F)(F)F)ccc2Cl)c2nc(C(Cl)(Cl)Cl)[nH]c(=O)c12 9.52%
COc1ccc(C2C3=C(CC(C)(C)CC3=O)Oc3ncn(Cc4ccccc4)c(=N)c32)cc1 (configuration not stated) 2.61%
COc1cc(/C=C/C(=O)O)ccc1OCc1ccc([N+](=O)[O-])cc1 7.48%
COC(=O)C(=Cc1ccc(OCc2ccc([N+](=O)[O-])cc2)c(OC)c1)C(=O)OC 13.9%
C/C(N)=C(/C#N)C(=O)CSc1nnc(SCc2ccc(Cl)cc2)s1 2.43% and 2.31%
COc1cc(C(=O)NNC(=O)CNC(=O)C2CCCCC2)ccc1OC(C)C 0.59%
Cc1ccc(S(=O)(=O)N2[C@@H](c3ccc(F)cc3)C(C(=O)O)=C[C@H]2CC2CCCC2)cc1 11%
CN(C)c1ccc(NC(=O)CN2CCc3ccccc3C2)cc1 14.3%
Cc1ccc(NC(=O)CN2C(=O)c3ccccc3C2=O)cc1 10.7%
O=C(CN1C(=O)c2ccccc2C1=O)Nc1ccccc1 1.35%
CN1CC(=O)N(CC(=O)Nc2ccc(F)cc2)c2ccccc2C1=O -12.2%
CN1CC(=O)N(CC(=O)NCc2ccc(F)cc2)c2ccccc2C1=O 1.75%
COc1ccc(NC(=O)CCN2C(=O)c3cccc([N+](=O)[O-])c3C2=O)cc1 6.66%
CN(C)c1ccc(NC(=O)CN2C(=O)CC(c3ccccc3)=Nc3ccccc32)cc1 30.9%
CCOc1ccc(NC(=O)CCN2C(=O)c3cccc([N+](=O)[O-])c3C2=O)cc1 3.27%
COC(=O)Nc1nnc(-c2ccc(OC)cc2)s1 16%
COc1ccc(C(=O)NNC(=O)COc2ccc(Cl)cc2C)cc1S(=O)(=O)N1CCOCC1 6.89%
O=C(NCCN1CCOCC1)C(Sc1ccccc1)c1ccccc1 (configuration not stated) 15.2%
NCCSc1c(-c2ccc(Cl)cc2)[nH]c2ccccc12 8.34%
O=C(COC(=O)c1c(F)cccc1Cl)NC(=O)Nc1ccc2c(c1)OCCO2 0.21%
CC(=O)NC12CC3CC(C1)CC(C(=O)N1CCN(S(=O)(=O)c4ccccc4[N+](=O)[O-])CC1)(C3)C2 9.33%
COCCNC(=O)c1cc(-c2ccccc2)nn1Cc1cc(C)no1 2.94%
O=c1oc2cc(O)ccc2c2ccccc12 17.2%
Cc1c(-c2ccccc2)c(=O)oc2cc(O)ccc12 7.91%
COc1ccc(F)cc1S(=O)(=O)NCC1CCCO1 (configuration not stated) 1.18%
O=C(CSc1nc(-c2ccco2)cc(C(F)(F)F)n1)Nc1ccc2c(c1)OCO2 4.87%
Cc1ccc(CNc2nc(C)nc3sc4c(c23)CCC4)cc1 5.5%
Cc1nc(Nc2cccc(O)c2)c2c3c(sc2n1)CCC3 10.2%
O=C(c1cccc(S(=O)(=O)N2CCCCCC2)c1)N1CCN(c2ccccc2F)CC1 2.31%
COc1ccccc1OCC(=O)N1CCCC(Nc2ccc(F)c(F)c2)C1 (configuration not stated) 7.15%
O=C1CCCN1CCC(=O)N1CCCC(Nc2ccc(F)c(F)c2)C1 (configuration not stated) 7.57%
O=C(CSc1ccccc1)N1CCCC(Nc2ccccc2)C1 (configuration not stated) 8.49%
O=C1CCCN1CCC(=O)N1CCCC(Nc2ccc(F)cc2)C1 (configuration not stated) 7.82%
O=C(CCCn1cncn1)N1CCCC(Nc2ccc(F)cc2)C1 (configuration not stated) 5.12%
COc1ccccc1OCC(=O)N1CCCC(Nc2ccc(C)c(C)c2)C1 (configuration not stated) 14.2%
CC(C)c1ccc(NC2CCCN(C(=O)CCCn3cncn3)C2)cc1 (configuration not stated) 6.88%
COc1ccc(NC2CCCN(C(=O)CSc3ccccn3)C2)cc1OC (configuration not stated) 30.4%
C[C@@H]1CN([C@@H](C)CO)C(=O)c2cc(Br)cnc2O[C@@H]1CN(C)C(=O)Nc1ccc(F)cc1 9.67%
C[C@H](NC(N)=O)C(=O)OCC(=O)Nc1ccc(OC(F)F)cc1 5.01%
COc1ccc(C2C(C(=O)NCc3ccco3)CCC(=O)N2c2ccc(OC)cc2)cc1 (configuration not stated) -1.81%
O=C(CN1CCCC1)Nc1cccc(Cl)c1 6.77%
CN(CCOc1ccc(Cl)cc1)C(=O)c1cccc(S(=O)(=O)N2CCN(c3ccc(F)cc3)CC2)c1 2.42%
COc1cccc(/C=N/n2c(-c3n[nH]c4c3CCC4)n[nH]c2=S)c1OC 10.4%
COc1ccc(/C=N/n2c(SC)nnc2-c2ccccc2)c(OC)c1OC 10.5%
COc1ccc(/C=N/n2c(SC)nnc2-c2ccccc2)cc1C 12.1%
COc1cccc(/C=N/n2c(C3CCCCC3)n[nH]c2=S)c1O 17.5%
COc1ccc(/C=N/n2c(C)nnc2C)c(OC)c1OC 8.6%
COc1ccc(/C=N/n2c(-c3ccc(C)cc3)n[nH]c2=S)cc1OC 8.75%
